# Measurements taken from the supplement of paper PMC10127200.
# Structures can show the parent of a compound that is named as a salt.
# Columns and labels:
# Experiment in all cases: Euclidean distance of Cell Painting phenotypic profile (signed KS, 77 features) to DMSO centroid (dimensionless distance); higher = stronger phenotypic change vs DMSO (phenoactivity)
# Conditions in all cases: 48 h; 5 or 10 uM (library dependent)
# 786-O = test system: 786-O
# Procedure, shortened: (§1)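 Five cancer lines and a healthy fibroblast line received library compounds at 10 or 5 uM (library-dependent, 0.1% DMSO final) for 48 h. Stained cells were imaged confocally at 20X (9 fields/well). Harmony extracted 77 features, each scored as a signed Kolmogorov-Smirnov statistic against same-plate vehicle wells. Profiles were plate-position corrected, correlation-weighted and replicate-averaged at the top dose. Phenoactivity is the Euclidean distance from each profile to the median vehicle profile.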
# A549 = test system: A549
# Procedure, shortened: as §1
# DU145 = test system: DU145
# Procedure, shortened: as §1
# FB = test system: FB
# Procedure, shortened: as §1
# HEPG2 = test system: HEPG2
# Procedure, shortened: as §1
# OVCAR4 = test system: OVCAR4
# Procedure, shortened: as §1
SMILES,Euclidean distance (786-O),Euclidean distance (A549),Euclidean distance (DU145),Euclidean distance (FB),Euclidean distance (HEPG2),Euclidean distance (OVCAR4)
COc1cc2c(cc1OC)[C@@]13CCN4CC5=CCO[C@H]6CC(=O)N2[C@H]1[C@H]6[C@H]5C[C@H]43 [Brucine sulfate salt hydrate],1.36,0.862,0.987,1.47,0.722,0.846
O=[N+]([O-])/C=C/c1ccc2c(c1)OCO2,4.42,2.25,0.868,2.39,0.782,2.34
CNCC(O)c1ccc(O)cc1 (centres undefined) [Synephrine HCl],0.581,0.451,0.914,0.485,0.371,1.27
C=CCC(C(=O)NC(N)=O)C(C)C (centres undefined) [Apronal],1.22,0.684,1.07,0.907,0.938,1.09
CN1CCC(C(=O)c2cccc(NC(=O)c3c(F)cc(F)cc3F)n2)CC1 [Lasmiditan succinate],1.46,0.669,1.83,0.918,0.782,1.39
C/C=C(\C)C(=O)N[C@@H](c1ccccc1)[C@@H](O)C(=O)O[C@H]1C[C@@]2(O)[C@@H](OC(=O)c3ccccc3)[C@@H]3[C@]4(OC(C)=O)CO[C@@H]4C[C@H](O)[C@@]3(C)C(=O)[C@H](OC(C)=O)C(=C1C)C2(C)C [Cephalomannine],2.74,3.24,3.48,2.32,2.11,2.98
CC(=O)O[C@H]1C[C@H](O[C@H]2[C@@H](O)C[C@H](O[C@H]3[C@@H](O)C[C@H](O[C@H]4CC[C@@]5(C)[C@H](CC[C@@H]6[C@@H]5C[C@@H](O)[C@]5(C)[C@@H](C7=CC(=O)OC7)CC[C@]65O)C4)O[C@@H]3C)O[C@@H]2C)O[C@H](C)[C@H]1O[C@@H]1O[C@H](CO)[C@@H](O)[C@H](O)[C@H]1O [Lanatoside C],6.1,5.41,7.41,3.88,2.69,6.46
CN1[C@@H]2C[C@@H](OC(=O)[C@H](CO)c3ccccc3)C[C@H]1[C@@H]1O[C@@H]12 [Scopolamine HBr],1.07,0.645,0.406,0.816,0.391,1.01
CNC(=O)Oc1cccc2ccccc12 [Carbaryl],1.83,1.3,0.843,0.842,0.501,1.03
CC(C)(C)c1cc(C=C(C#N)C#N)cc(C(C)(C)C)c1O [Tyrphostin 9],3,2.48,1.41,1.32,0.766,1.95
CCC(=O)O[C@H]1CC[C@H]2[C@@H]3CC[C@H]4CC(=O)[C@H](C)C[C@]4(C)[C@H]3CC[C@]12C [Drostanolone Propionate],0.791,1.02,0.706,0.585,1.34,0.745
Cc1cccc(Cc2c[nH]cn2)c1C [Detomidine HCl],1.46,0.895,1.16,0.994,1.89,1.34
NCCc1c[nH]c2ccc(O)cc12 [Serotonin HCl],1.02,0.797,1.01,1.12,0.38,1.71
C[CH2][Hg][S]c1ccccc1C(=O)[O-].[Na+] [Thimerosal],5.05,2.89,6.79,6.21,1.5,2.69
Cn1cc(C2=C(c3cn(C4CCN(Cc5ccccn5)CC4)c4ccccc34)C(=O)NC2=O)c2ccccc21,1.96,3.16,1.32,0.965,0.683,1.79
c1ccc2c(c1)Sc1ccccc1N2CC1CN2CCC1CC2 (centres undefined) [Mequitazine],2.14,1.44,1.35,2.64,2.43,1.19
Cc1ncc(CNC(=O)N(CCCl)N=O)c(N)n1 [Nimustine Hydrochloride],1.62,0.894,0.692,0.831,0.722,0.918
COc1ccc(CN2CCNCC2)c(OC)c1OC [Trimetazidine dihydrochloride],0.784,0.96,0.805,0.719,0.412,1.08
C[C@]12CC[C@H](O)C[C@@H]1CC[C@@H]1[C@@H]2CC[C@]2(C)C(=O)CC[C@@H]12 [Epiandrosterone],1.32,1.2,0.784,1.34,0.785,0.989
C[N+](C)(C)CCCCCCCCCC[N+](C)(C)C [Decamethonium Bromide],0.57,0.939,0.691,0.466,0.483,1.05
CN1C(=O)COc2c(C(=O)NC3CN4CCC3CC4)cc(Cl)cc21 (centres undefined) [Azasetron HCl],0.735,0.632,0.582,0.666,0.533,0.74
O=C([O-])C(Cl)Cl.[Na+] [Sodium dichloroacetate (DCA)],0.79,0.753,0.544,0.681,0.496,1.4
O=C(CBr)N1CC([N+](=O)[O-])([N+](=O)[O-])C1,0.949,1.3,0.88,0.833,0.776,0.926
CCCN1C[C@H](CSC)C[C@@H]2c3cccc4[nH]cc(c34)C[C@H]21 [Pergolide mesylate],0.662,0.713,1.01,0.92,2.27,1.02
COC(=O)C1=CCCN(C)C1 [Arecoline HBr],0.921,0.978,1.03,1.12,0.958,1.12

SMILES,Euclidean distance (786-O),Euclidean distance (A549),Euclidean distance (DU145),Euclidean distance (FB),Euclidean distance (HEPG2),Euclidean distance (OVCAR4)
C[C@@H]1CC[C@H]2[C@@H](C)C(=O)O[C@@H]3O[C@@]4(C)CC[C@@H]1[C@]32OO4 [Artemisinin],1.18,1.01,1.43,0.903,1.24,1.25
CCNC(=O)C[C@@H]1N=C(c2ccc(Cl)cc2)c2cc(OC)ccc2-n2c(C)nnc21,1.96,1.78,1.76,3.4,1.26,1.66
COC[C@H]1OC(=O)c2coc3c2[C@@]1(C)C1=C(C3=O)[C@@H]2CCC(=O)[C@@]2(C)C[C@H]1OC(C)=O [Wortmannin],1.37,1.06,1.2,2.24,0.655,1.14
COc1ccc2c(c1)[C@]13CCCC[C@@H]1[C@H](C2)N(C)CC3 [Dextromethorphan hydrobromide hydrate],1.3,1.32,0.854,1.76,1.11,1.39
O=C(O[C@H]1C[C@H]2CC[C@@H](C1)[N+]21CCCC1)C(O)(c1ccccc1)c1ccccc1 [Trospium chloride],0.712,0.693,0.879,0.927,0.66,1.39
Cc1ccc(/N=C/N(C)/C=N/c2ccc(C)cc2C)c(C)c1 [Amitraz],0.966,0.885,0.902,0.718,0.47,0.684
C[S+]([O-])CCCCN=C=S (centres undefined) [sulforaphane],1.73,1.68,1.89,2.33,2.6,1.58
O=C(O)CCCc1ccc(N(CCCl)CCCl)cc1 [Chloroambucil],2.21,1.7,0.964,1.7,0.893,1.49
Cc1cccc([C@H](C)c2c[nH]cn2)c1C [Dexmedetomidine],0.401,0.732,0.547,0.876,0.546,1.12
CC(O)(CS(=O)(=O)c1ccc(F)cc1)C(=O)Nc1ccc(C#N)c(C(F)(F)F)c1 (centres undefined) [Bicalutamide],1.1,1.04,0.992,1.28,0.832,1.65
CC[C@H]1[C@@H]2C[C@H]3[C@@H]4N(C)c5ccccc5[C@]45C[C@@H]([C@@H]2[C@H]5O)N3[C@@H]1O [Ajmaline],1.39,0.849,1.04,0.914,0.486,1.05
c1ccc2c(c1)Nc1ccccc1S2 [Phenothiazine],0.657,0.876,0.829,1.1,1.4,0.881
O=C(O)CNC(=O)c1c(O)c2ccccc2n(Cc2ccccc2)c1=O,0.98,0.849,1.14,1.06,0.682,0.719
CCOC(=O)Nc1ccc(NCc2ccc(F)cc2)cc1N [Retigabine 2HCl],0.771,1.35,0.995,0.958,0.601,0.882
CC(Cc1ccc(O)cc1)NCC(O)c1cc(O)cc(O)c1 (centres undefined) [Fenoterol hydrobromide],0.772,0.319,0.524,0.734,0.461,0.781
C=CCN1CC[C@]23c4c5ccc(O)c4O[C@H]2C(=O)CC[C@@]3(O)[C@H]1C5 [Naloxone HCl],1.04,0.456,0.671,0.576,0.59,0.689
COCC1(CO)C(=O)C2CCN1CC2 (centres undefined),3.17,3.25,4.09,3.41,2.42,2.18
C[C@]12CC[C@@H]3c4ccc(OC(=O)N(CCCl)CCCl)cc4CC[C@H]3[C@@H]1CC[C@@H]2OP(=O)(O)O [Estramustine phosphate sodium],1.21,0.586,0.548,0.917,0.766,0.779
Oc1cccc2cccnc12 [8-Hydroxyquinoline],4.55,1.4,2.11,6.09,1.99,1.56
CC(=O)Nc1ccc(Cc2ccc(NC(C)=O)cc2)cc1,1.08,2.27,0.674,0.9,0.667,1.25
Cc1cc(O)ccc1Cl [Chlorocresol],0.894,0.612,0.527,0.762,0.668,1.1
NCCCNCCSP(=O)(O)O [Amifostine],2.98,1.18,1.66,1.8,1.22,1.31
Cn1c(CCCCCCC(=O)NO)nc2cc(N(CCCl)CCCl)ccc21 [Tinostamustine(EDO-S101)],3.61,3.53,3.45,2.57,2.74,3.16
O=C(O)CNC(=O)C1C(=O)N(C2CCCCC2)C(=O)N(C2CCCCC2)C1=O,1.18,0.61,1.4,1.16,1.1,0.706
